The text below walks through data of the supplement of paper PMC4022240.

± gives the standard deviation.

What all share (test): peptide microarray binding signal (635 nm), min-max normalized on array (fraction of array maximum); higher = stronger binding
The target of experiment [1] is T1, HaloTag-ATRX ADD domain (163-292).
T1 chain: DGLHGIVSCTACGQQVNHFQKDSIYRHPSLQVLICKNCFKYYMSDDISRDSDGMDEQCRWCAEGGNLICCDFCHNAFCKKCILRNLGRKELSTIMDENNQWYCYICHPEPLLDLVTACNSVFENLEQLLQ
On the procedure:
(§1)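 Histone 13-mer peptides were synthesized as cellulose conjugates with a C-terminal 20-atom PEG linker and printed in triplicate on nitrocellulose. The sequence given is the unmodified backbone; PTMs (Kme1/2/3, Kac, Sph/Tph, Rme/Rme2a/Rme2s, Rcit) are listed in the label and the 'peptide modifications' condition. Slides were probed at 4 °C for 1 h with biotin-labelled (HQ)5-HaloTag reader fusions (ATRX-ADD, ING2-PHD) then streptavidin-Alexa647, or with rabbit histone antibodies then anti-rabbit Alexa647. The mean 635 nm signal of the triplicate spots was scaled 0-1 between the lowest and highest values on each array.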

The target of experiment [2] is HaloTag-ING2 PHD (mouse Ing2 200-280). The procedure:
as §1

The target of experiment [3] is anti-H3K4me3 antibody ab8580. On the procedure:
as §1

Experiment [4] addresses anti-H3K9me3 antibody ab8898. On the procedure: as §1
The mark [5] stands for this setting: peptide region: H2B 7-19, peptide modifications: H2BK12ac H2BS14ph H2BK15ac H2BK16ac, binder concentration: 1:2,000 dilution.
The mark [6] stands for this setting: peptide region: H2B 7-19, peptide modifications: H2BK12ac H2BS14ph H2BK15ac H2BK16ac, binder concentration: 1:10,000 dilution.
Setting [7] is: peptide region: H2B 7-19, peptide modifications: H2BK12ac H2BS14ph H2BK16ac, binder concentration: 1:2,000 dilution.
The mark [8] stands for this setting: peptide region: H2B 7-19, peptide modifications: H2BK12ac H2BS14ph H2BK16ac, binder concentration: 1:10,000 dilution.
Setting [9] is: peptide region: H2B 17-29, peptide modifications: H2BK20ac H2BK23ac H2BK24ac, binder concentration: 1:2,000 dilution.
Where [10] appears, read: peptide region: H2B 17-29, peptide modifications: H2BK20ac H2BK23ac H2BK24ac, binder concentration: 1:10,000 dilution.
Setting [11] is: peptide region: H2B 7-19, peptide modifications: H2BK15ac H2BK16ac, binder concentration: 1:2,000 dilution.
[12] abbreviates: peptide region: H2B 7-19, peptide modifications: H2BK15ac H2BK16ac, binder concentration: 1:10,000 dilution.
Where [13] appears, read: peptide region: H2B 17-29, binder concentration: 1:2,000 dilution.
Setting [14] is: peptide region: H2B 17-29, binder concentration: 1:10,000 dilution.

B1: H2B 7-19 A P A P K Kac G Sph Kac Kac A V T (peptide)
chain: APAPKKGSKKAVT
On to B1, for which the “peptide microarray binding signal” value in experiment [1] (peptide region: H2B 7-19, peptide modifications: H2BK12ac H2BS14ph H2BK15ac H2BK16ac, binder concentration: 50 nM) is 0.00257 ± 9.2e-05; in experiment [1] (peptide region: H2B 7-19, peptide modifications: H2BK12ac H2BS14ph H2BK15ac H2BK16ac, binder concentration: 500 nM), 0.00224 ± 5e-05; in experiment [2] (peptide region: H2B 7-19, peptide modifications: H2BK12ac H2BS14ph H2BK15ac H2BK16ac, binder concentration: 10 nM), 0.005013 ± 2.5e-05; in experiment [2] (peptide region: H2B 7-19, peptide modifications: H2BK12ac H2BS14ph H2BK15ac H2BK16ac, binder concentration: 100 nM) it was 0.00213 ± 9.1e-05; in experiment [3] (setting [5]), 0.000793 ± 0.00015; in experiment [3] (setting [6]) it was 0.000799 ± 8.3e-06. The “peptide microarray binding signal” value in experiment [4] (setting [5]) turned out to be 0.000423 ± 8.2e-06; in experiment [4] (setting [6]), 0.0011 ± 4e-05.

B2: H2B 7-19 A P A P K Kac G Sph K Kac A V T (peptide)
chain: APAPKKGSKKAVT
In the case of B2, the “peptide microarray binding signal” value amounted to 0.00194 ± 3.1e-05 in experiment [1] (peptide region: H2B 7-19, peptide modifications: H2BK12ac H2BS14ph H2BK16ac, binder concentration: 50 nM); 0.00229 ± 3.3e-05 in experiment [1] (peptide region: H2B 7-19, peptide modifications: H2BK12ac H2BS14ph H2BK16ac, binder concentration: 500 nM); 0.00358 ± 0.00017 in experiment [2] (peptide region: H2B 7-19, peptide modifications: H2BK12ac H2BS14ph H2BK16ac, binder concentration: 10 nM); 0.00198 ± 0.00015 in experiment [2] (peptide region: H2B 7-19, peptide modifications: H2BK12ac H2BS14ph H2BK16ac, binder concentration: 100 nM); 0.000831 ± 0.00011 in experiment [3] (setting [7]); 0.000628 ± 6.7e-06 in experiment [3] (setting [8]). In addition, the “peptide microarray binding signal” value is 0.000362 ± 6.3e-06 in experiment [4] (setting [7]) and 0.00075 ± 1.6e-05 in experiment [4] (setting [8]).

B3: H2B 17-29 A V T Kac A Q Kac Kac D G K K R (peptide)
chain: AVTKAQKKDGKKR
For B3, the “peptide microarray binding signal” value stood at 0.00661 ± 0.00032 in experiment [1] (peptide region: H2B 17-29, peptide modifications: H2BK20ac H2BK23ac H2BK24ac, binder concentration: 50 nM); 0.0168 ± 0.0019 in experiment [1] (peptide region: H2B 17-29, peptide modifications: H2BK20ac H2BK23ac H2BK24ac, binder concentration: 500 nM); 0.0274 ± 0.0038 in experiment [2] (peptide region: H2B 17-29, peptide modifications: H2BK20ac H2BK23ac H2BK24ac, binder concentration: 10 nM); 0.0204 ± 0.0078 in experiment [2] (peptide region: H2B 17-29, peptide modifications: H2BK20ac H2BK23ac H2BK24ac, binder concentration: 100 nM); 0.00636 ± 0.0011 in experiment [3] (setting [9]); 0.0024 ± 0.00011 in experiment [3] (setting [10]). Moreover, the entries for the “peptide microarray binding signal” value in experiment [4] (setting [9]) and in experiment [4] (setting [10]) were 0.00204 ± 0.00015 and 0.00208 ± 8.4e-05, respectively.

B4: H2B 7-19 A P A P K K G S Kac Kac A V T (peptide)
chain: APAPKKGSKKAVT
Turning to B4, the “peptide microarray binding signal” value was 0.00539 ± 7.7e-05 in experiment [1] (peptide region: H2B 7-19, peptide modifications: H2BK15ac H2BK16ac, binder concentration: 50 nM); 0.00995 ± 0.00033 in experiment [1] (peptide region: H2B 7-19, peptide modifications: H2BK15ac H2BK16ac, binder concentration: 500 nM); 0.0115 ± 0.00069 in experiment [2] (peptide region: H2B 7-19, peptide modifications: H2BK15ac H2BK16ac, binder concentration: 10 nM); 0.0164 ± 0.004 in experiment [2] (peptide region: H2B 7-19, peptide modifications: H2BK15ac H2BK16ac, binder concentration: 100 nM); 0.00217 ± 0.0011 in experiment [3] (setting [11]); 0.00131 ± 5.7e-05 in experiment [3] (setting [12]). The “peptide microarray binding signal” value in experiment [4] (setting [11]) is 0.00133 ± 5.4e-05; in experiment [4] (setting [12]) it was 0.00185 ± 6.1e-05.

B5: H2B 17-29 A V T K A Q K K D G K K R (peptide)
chain: AVTKAQKKDGKKR
In the case of B5, the “peptide microarray binding signal” value in experiment [1] (peptide region: H2B 17-29, binder concentration: 50 nM) was 0.00972 ± 0.00026; in experiment [1] (peptide region: H2B 17-29, binder concentration: 500 nM) it was 0.0111 ± 0.00017; in experiment [2] (peptide region: H2B 17-29, binder concentration: 10 nM), 0.0152 ± 0.0002; in experiment [2] (peptide region: H2B 17-29, binder concentration: 100 nM), 0.00666 ± 0.00025; in experiment [3] (setting [13]), 0.0021 ± 7.2e-05; in experiment [3] (setting [14]), 0.00428 ± 3.3e-05. Besides, the “peptide microarray binding signal” value in experiment [4] (setting [13]) came out at 0.00118 ± 1.6e-05; in experiment [4] (setting [14]) it was 0.00421 ± 8.6e-05.
